Source: PubChem BioAssay (National Center for Advancing Translational Sciences (NCATS))
Compounds with a hit are over-represented: about 21% of the library has one in this group of screens.
Pf growth 96h: Primary qHTS for delayed death inhibitors of the malarial parasite plastid, 96 hour incubation; Potency, µM (top dose mostly 28.7 µM), without a hit: top-dose activity change, negative = inhibition, hits mostly inhibitors; actives 6.9% (n = 320,000); P. falciparum luciferase reporter growth, 96 h; also: potency is read from the fitted curve at half-maximal effect; % is scaled to controls: 0 for no effect and ±100 for the full control effect
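96 h incubation, 37 C, 5% CO2, of luciferase-reporter P. falciparum-infected RBCs (2% hematocrit, 0.05% parasitemia final) with test compounds; endpoint luminescence.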
Pf growth 48h: Primary qHTS for delayed death inhibitors of the malarial parasite plastid, 48 hour incubation; P. falciparum luciferase growth in erythrocytes, 48 h; Potency, µM (doses to about 28.7 µM), without a hit: top-dose activity change, negative = inhibition, hits mostly inhibitors; actives 5.9% (n = 310,000); AID 504832, 2011; also: potency is read from the fitted curve at half-maximal effect; % is scaled to controls: 0 for no effect and ±100 for the full control effect
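Growth was read as firefly luciferase luminescence after a 48 h, 37 C, 5% CO2 exposure of compounds to reporter-bearing P. falciparum cultures (0.1% parasitemia, 2% hematocrit final) in Albumax-supplemented RPMI 1640.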
HCV inhibitor: qHTS Assay for Inhibitors of Hepatitis C Virus (HCV); Potency, µM (highest dose often 41.8 µM), without a hit: at the top dose activity change, negative = inhibition, most hits filed as inhibitors; AID 651820, 2012; actives 3.4% (n = 340,000); Huh7.5.1 HCVcc-Cre infection, luciferase reporter, 44 h; also: potency is read from the fitted curve at half-maximal effect; % is scaled to controls: 0 for no effect and ±100 for the full control effect
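Antiviral activity was scored by luciferase reporter output from cells infected with HCVcc-Cre (~0.5 moi) in presence of compound, 44 h infection period, cells seeded 1,000/well 4 h prior.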
AMA1-RON2 inh: qHTS for Inhibitors of AMA1-RON; Towards Development of Antimalarial Drug Lead: Primary Screen; AID 720542, 2013; actives 0.2% (n = 360,000); Potency, µM (series often up to 58.2 µM), inactives show top-dose activity change, negative = inhibition, hits mostly inhibitors; AlphaScreen AMA1-biotinylated RON2 peptide binding;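 also: potency is read from the fitted curve at half-maximal effect; 0% = vehicle wells and -100% = peptide control; nearly all actives have a fitted effect of over 45% in size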
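AMA1 (3D7) with his tag at 25 nM final met compounds first, then biotinylated RON2 peptide at 25 nM; detection used donor plus acceptor beads, 10 µg/mL apiece, read by AlphaScreen after 30 min at room temperature.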
CHX counter: Cycloheximide Counterscreen for Small Molecule Inhibitors of Shiga Toxin; cell reporter, cycloheximide protein synthesis inhibition counterscreen; max response, %; actives 12% (n = 300,000); AID 2314, 2010; in the data active = max response mostly above about 13%, no sharp cut-off; inactive = mostly below about 14%; also: read at 38.3 µM for the half of the compounds with a filed dose; 0% is about no effect
Shiga toxin inh: A qHTS for Small Molecule Inhibitors of Shiga Toxin | inhibition, % at 38.7 µM | Vero cells, Shiga toxin protein synthesis inhibition reporter | actives 9.2% (n = 290,000); in the data active = inhibition mostly above about 28%, no sharp cut-off; inactive = mostly below about 43%; also: 0% is about no effect
* hit, by the source's call; ? = inconclusive; . = no result given; [ ] = dose if it differs, or a comment. Unless noted, calls follow the shape of the dose curve; as a rule, active = well fitted curve in the direction sought with a large enough effect; inconclusive = small, poorly fitted or top-dose-only effect, or another doubt; inactive = no such curve, though single readings can be large; an effect the other way counts as inactive or inconclusive.

SMILES | Pf growth 96h | Pf growth 48h | HCV inhibitor | AMA1-RON2 inh | CHX counter | Shiga toxin inh
COc1cc(NS(=O)(=O)c2ccc3c(c2)CCCN3C(C)=O)cc(OC)c1OC | . | . | . | . | 12 | 1
CC(=O)c1ccccc1OCc1ccc(S(=O)(=O)Cc2ccccc2)cc1 | 35% | 0% | 10µM* | -4% | -4 | .
O=C(c1nnsc1S(=O)c1ccc(Cl)cc1)N1CCOCC1 (configuration not stated) | -6% | 17µM* | ? | -5% | 60* | 64
CC(C)NC(=O)CN1C(=O)c2cccc3cccc1c23 | 23% | ? | 14% | -3% | -1 | 5
O=C(COc1ccc(Cc2ccccc2)cc1)c1ccc(F)cc1 | 5.2µM* | 2% | -18% | 75% | 35* | -17
COc1ccc(CC(NC(C)=O)C(=O)NC2CCN(S(=O)(=O)c3cccc4ccccc34)CC2)cc1OC (configuration not stated) | 13µM* | . | ? | 0% | -2 | -1
O=C(Nc1ccc(F)cc1)c1ccc(CSc2ccccc2)o1 | ? | 0% | -22% | -4% | 21* | 5
Cc1ccc(NC(=O)COC(=O)c2ccccc2-c2nc3ccccc3s2)c(C)c1 | -11% | -9% | -16% | -3% | -3 | -13
CSC1=C(C#N)C(c2ccc(Cl)cc2)C2=C(CC(C)(C)CC2=O)N1 (configuration not stated) | 17% | 7.4µM* | 11µM* | 0% | -5 | 28
Cc1ccc(C(=O)N2N=C(c3ccccc3O)CC2c2ccccc2)cc1 (configuration not stated) | ? | 10µM* | 5% | -6% | -1 | -1
CCOCCCNC(=O)c1cn(C)c2ccc(S(=O)(=O)N3CCCCC3)cc2c1=O | ? | -5% | 24% | 0% | -10 | 18
Cc1ccc2c(c1)N(C(=O)CCC(=O)N1CCC(C(N)=O)CC1)CC(C)O2 (configuration not stated) | 13µM* | -5% | 0% | 31% | -2 | 8
CCOC(=O)C1=C(C)N2C(=C(C#N)[C@@H]1c1ccc(C(=O)OC)cc1)SC[C@@]2(O)C(C)(C)C | . | 13µM* | ? | 88% | 10 | -4
C=CCC1(CC=C)CC(Cc2cnccn2)N(C(=O)OC(C)(C)C)C1 (configuration not stated) | . | . | . | 17% | . | .
CCOc1ccc(S(=O)(=O)Nc2ccc3c(c2)OCO3)c2cccnc12 | ? | ? | -9% | 32% | 23* | 19
CN(C)CCOC(=O)NCC12CC3CC(CC(C3)C1)C2 | 28% | 4% | -10% | 0% | 6 | -8
Oc1ccc(C[C@H]2CNC(=S)N2C[C@H]2CCCN2C[C@H](Cc2ccccc2)N2C[C@H](Cc3ccc(O)cc3)N(CCc3ccccc3)C2=S)cc1 | . | . | . | 11% | . | .
C=C(C)CN(CC)C(=O)CSc1ccc(S(=O)(=O)N2CCN(C)CC2)cn1 | ? | 10µM* | 1% | -15% | . | .
CC(=O)c1c(C)[nH]c(C(=O)NCc2ccc(Cl)cc2)c1C | . | . | . | 0% | . | .
O=c1[nH]c(COc2ccccc2)nc2ccccc12 | 127% | . | -20% | 5% | 25* | 49*
Cc1ccc(C)c(S(=O)(=O)N2CCCCC2CCNC(=O)C(=O)NCc2ccco2)c1 (configuration not stated) | ? | ? | 11µM* | -7% | . | .
Cc1c(C)c2ccc(OCC(=O)Nc3nccs3)cc2oc1=O | 236% | 221% | -18% | ? | 45* | 78*
O=C(N/N=C/c1ccccc1Cl)c1ccncc1 | 3% | 14% | 14% | 5% | 11 | 4
CC(=O)c1ccc(NC(=O)Cc2ccsc2)cc1 | 206% | 73% | -3% | 2% | 30* | 69*
CC(C(=O)NCCc1ccc(Cl)cc1)n1c(=O)c2cccn2c2cccnc21 (configuration not stated) | 13% | 1% | 11µM* | -2% | -3 | -14
SMILES | Pf growth 96h | Pf growth 48h | HCV inhibitor | AMA1-RON2 inh | CHX counter | Shiga toxin inh
CCOC(=O)C1(C)CCCN(C(=O)c2cccs2)C1 (configuration not stated) | . | . | . | 0% | . | .
COC(=O)C1=C[C@@H](C(=O)OC)C2C3=C(C(=O)[C@@]2(C)NC(=O)c2ccccc2)[C@H](C)[C@@H]2C(=O)NC(=O)[C@@H]2[C@@H]3C1 (some centres not stated) | . | . | . | . | 1 | -16
O=C(CSc1ccc(S(=O)(=O)N2CCCC2)cn1)Nc1ccc([N+](=O)[O-])cc1C(F)(F)F | . | . | 13µM* | -24% | . | .
O=C(Cc1ccc(NC(=O)C2CCN(C(=O)C3CCC3)CC2)cc1)Nc1ccc(C(=O)N2CCOCC2)cc1 | . | . | 24% | -18% | . | .
COc1ccc(CCNS(=O)(=O)c2ccc(Br)cc2)cc1 | -27% | -8% | 12% | -2% | -1 | 10
Cc1csc(CNc2ncnc3ccc(-c4c(C)noc4C)cc23)c1 | . | . | . | . | 11 | 7
O=C(COC(=O)c1cccs1)NC12CC3CC(CC(C3)C1)C2 | -12% | 20% | -5% | 7% | 29* | 68
CCNC(=O)NC(=O)COC(=O)c1cccc(S(=O)(=O)N2CC3(C)CC2CC(C)(C)C3)c1 (configuration not stated) | 0% | -5% | 1% | -12% | . | .
O=c1c2sccc2nc(SCc2cc(=O)n3cc(Cl)ccc3n2)n1Cc1ccccn1 | 8% | 186% | 29% | -1% | 41* | 82*
Cc1ccccc1NC(=S)NNC(=O)c1csc2c1CCC(C)C2 (configuration not stated) | . | 235% | ? | 13% | 35* | 78*
O=C(Cc1c(F)cccc1Cl)N1CCN(S(=O)(=O)c2cccc(F)c2)CC1 | ? | ? | -1% | 17% | . | .
Cc1ccc(-c2cccc(C3CC=CC4C3C(=O)N(Cc3ccccc3)C4c3ccc4ccccc4c3)c2)cc1 (configuration not stated) | ? | ? | 36% | 9% | 6 | -6
CCc1cccc(NS(=O)(=O)c2ccc3c(c2)n(C)c(=O)n3C)c1 | 4.7µM* | -14% | ? | 1% | -1 | 12
CC1(Cc2ccc(OC(F)(F)F)cc2)C(=O)Nc2ccc(S(=O)(=O)NC3CCCCC3)cc21 (configuration not stated) | . | . | . | 6% | . | .
